Screens deposited in PubChem BioAssay by several laboratories.
Mcl1 Noxa PPI: Mcl-1/Noxa interaction inhibition; hit rate 1.5% among 220,000; TR-FRET Mcl-1/Noxa peptide binding, 2 h; inhibition, % at 21.7 µM; AID 1022; Q07820;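 active = compounds that cut the protein-peptide binding signal by more than 50% relative to plate controls in a single-dose test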;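 note: His-tagged Mcl-1 with rhodamine Noxa BH3 peptide and terbium anti-His antibody; 0% = Mcl-1 plus Noxa peptide wells and 100% = peptide-only wells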
Mcl-1 Bim block: human Bim-Mcl-1 interaction inhibition; Q07820; Bead-based flow cytometry, Bim peptide-Mcl-1 binding; inhibition, % at 10 µM; hit rate 0.1% among 190,000; AID 1009; in the data active = inhibition above about 40%;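 note: 0% = no compound tracer wells and 100% = peptide blocker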
Mcl1-Bid inh: Mcl-1/Bid interaction inhibition | Q07820 | TR-FRET Mcl-1/Bid-Dy647 peptide binding, 1536-well | inhibition, % at 21.7 µM | hit rate 0.97% among 220,000 | AID 1021;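 active = compounds that cut the binding signal by more than half at the single screening dose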;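 note: His-tagged Mcl-1 with europium anti-His antibody binding Bid BH3 peptide; 0% = Mcl-1 plus peptide wells and 100% = peptide-only wells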
MCL1-BIM inh: inhibitors of human MCL1 binding to BIM-BH3 peptide; Q07820; GST-MCL1 / FITC-Bim-BH3 fluorescence polarization; inhibition, % at 10.9 µM; hit rate 0.68% among 320,000; AID 2057;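 active = inhibition above the mean inhibition of all tested compounds plus 3 SD, set per campaign, cut at about 40% in these data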;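 note: 0% = DMSO wells and 100% = unlabeled Bim-BH3 peptide control; higher means more loss of mP so more displacement of Bim peptide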
BCLXL inh: blocks human Bcl-xL binding to Bim BH3 peptide; GST-Bcl-xL / FITC-Bim BH3 peptide fluorescence polarization; inhibition, % at 10.9 µM; hit rate 0.7% among 320,000;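 active = inhibition above the mean of all tested compounds plus 3 SD, cutoff set per campaign, cut at about 30% in these data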;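 note: 0% = DMSO wells and 100% = unlabeled Bim-BH3 peptide competitor; inhibitors lower millipolarization by displacing the labeled peptide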
GLD-1 TGE inh: GLD-1-TGE RNA interaction inhibition (C. elegans); purified GLD-1 + fluorescein TGE RNA, fluorescence polarization; inhibition, % at 5.96 µM; hit rate 0.44% among 320,000;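 active = percent inhibition above a per-plate cutoff, the plate mean of test compounds plus 3 SD, cut at about 30% in these data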;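 note: 0% = DMSO wells with GLD-1 and probe and 100% = wells lacking GLD-1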
Target sequence (Q17339 whole entry, looked up): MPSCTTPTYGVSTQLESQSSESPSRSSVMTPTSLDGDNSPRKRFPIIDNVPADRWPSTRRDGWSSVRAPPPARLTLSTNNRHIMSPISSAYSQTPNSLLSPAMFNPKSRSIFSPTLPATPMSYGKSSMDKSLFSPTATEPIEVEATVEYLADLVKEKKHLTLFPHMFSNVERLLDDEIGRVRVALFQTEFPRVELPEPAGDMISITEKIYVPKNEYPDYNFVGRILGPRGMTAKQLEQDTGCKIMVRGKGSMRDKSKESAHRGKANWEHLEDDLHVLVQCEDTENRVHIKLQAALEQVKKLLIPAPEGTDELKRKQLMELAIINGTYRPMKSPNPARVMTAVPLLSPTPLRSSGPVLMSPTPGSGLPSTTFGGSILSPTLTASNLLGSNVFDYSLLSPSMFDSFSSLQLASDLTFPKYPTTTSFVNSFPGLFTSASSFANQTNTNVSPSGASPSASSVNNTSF
* marks the source's active call; other numbers are inactive results; · = no result shown. Most compounds without a hit are left out; they make up all but 2.3% or so of the library.

SMILES	Mcl1 Noxa PPI	Mcl-1 Bim block	Mcl1-Bid inh	MCL1-BIM inh	BCLXL inh	GLD-1 TGE inh
CN(CC(=O)Nc1ccccc1Cl)C1CCCCC1	·	·	·	3	8	-2
Cc1ccc(NC(C)C(=O)N/N=C/c2c[nH]c3ccccc23)cc1 (stereo unspecified)	54*	-3	-9	10	0	5
COc1cc(C=O)cc(OC)c1OS(=O)(=O)c1ccc(NC(C)=O)cc1	52*	0	21	4	5	4
O=C(Nc1cc2cccc([N+](=O)[O-])c2oc1=O)c1cccs1	62*	0	-30	7	-3	-1
NC(=O)CSc1nc2ccc([N+](=O)[O-])cc2[nH]1	15	0	-26	-15	-12	-3
O=C(C(=O)N1CCN(c2ccc(F)cc2)CC1)c1cn(CC(=O)N2CCOCC2)c2ccccc12	·	·	·	-1	0	11
CCC(C)Sc1ccc([C@H]2N[C@@](C)(C(=O)OC)[C@H]3C(=O)N(C)C(=O)[C@@H]23)cc1 (stereo partly specified)	·	·	·	·	·	1
CC1CCN(C(=O)CCNC(=O)c2ccccc2Cl)CC1	·	·	·	1	-3	-3
CCN1CCN(c2c(S(=O)(=O)c3ccc(C)c(C)c3)cnc3ccc(F)cc23)CC1	·	·	·	5	2	6
N#Cc1nc(-c2ccc(OCc3ccc(Cl)cc3)cc2)oc1NCc1cccnc1	57*	1	23	5	1	3
CC1CCCCN1CCNC(=O)C1CCCN(c2ncnc3c2nc2n3CCCCC2)C1 (stereo unspecified)	·	·	·	34	39*	15
Cc1oc2c(CN3CCC(C)CC3)c(O)ccc2c(=O)c1-c1ccccc1	·	·	·	6	34*	14
O=C(C1CCCO1)N1CCN(c2ccccn2)CC1 (stereo unspecified)	-8	-2	-18	1	0	5
CC(C)(C)c1ccc(C2C(C(=O)c3ccco3)=C(O)C(=O)N2CC2CCCO2)cc1 (stereo unspecified)	·	·	·	2	6	-1
COc1ccc(/C=C(\C#N)C(=O)OCC(=O)Nc2ccc(C(C)(C)C)cc2)cc1	-2	-12	-5	-7	-2	0
Cc1ccc(N(O)C(=O)NCCCCNC(=O)N(O)c2ccc(C)cc2)cc1	·	·	·	2	5	2
CCC1(C)Cc2sc3c(=O)[nH]c(=S)[nH]c3c2CO1 (stereo unspecified)	54*	-5	-24	8	7	-1
CC(=O)N1CCc2c(sc(NC(=O)C3CCN(S(=O)(=O)c4cccs4)CC3)c2C(N)=O)C1	·	·	·	3	6	28
Cc1cc(C)c(C)c(OCCCN(C)C)c1	25	-4	53*	-1	-1	8
Cn1cc(Br)c(NC(=O)/C=C/C(=O)O)n1	67*	·	18	-1	2	2
CCN1C(=O)[C@@H]2[C@@H](c3ccc(SC4CCCCC4)cc3)N3CCCC[C@@]3(C(=O)OC)[C@@H]2C1=O	·	·	·	-16	-2	-2
Cc1ccc(N=C2NC(=O)/C(=C/C=C/c3ccco3)S2)cc1	82*	3	-47	16	8	-7
CNC(=O)/C(C#N)=C/c1ccc(-c2ccc(OC)cc2[N+](=O)[O-])o1	40	1	66*	11	8	5
COc1ccc(NC(=O)CN(C)C(=O)c2ccc(NS(=O)(=O)c3ccc4[nH]c(=O)[nH]c4c3)cc2)cc1	·	·	·	1	2	5
Cc1nn2c(=O)cc(COC(=O)c3c(F)cccc3Cl)nc2s1	·	·	·	-7	-5	3
SMILES	Mcl1 Noxa PPI	Mcl-1 Bim block	Mcl1-Bid inh	MCL1-BIM inh	BCLXL inh	GLD-1 TGE inh
CCOc1ccccc1N1CCN(C(=O)c2c(Cl)cnn2C)CC1	·	·	·	7	6	3
CC1(C)CC(=O)C2=C(C1)OC(N)=C(C#N)C2c1cccc(OC(=O)c2ccco2)c1 (stereo unspecified)	-6	-5	97*	7	0	-3
O=C(Nc1ccc2nc(-c3ccccc3)[nH]c2c1)c1cccs1	18	7	-25	-5	2	3
O=C(O)/C=C/c1ccc(OCc2cccc(F)c2)cc1	-3	2	2	3	2	-5
CCOC(=O)c1c(C)c(C(=O)Nc2ccc(N(C)C)cc2)c(C)n1CC	56*	3	-12	-2	-5	7
Brc1ccc(C2Nc3cccc4cccc(c34)N2)s1	100*	0	-13	5	9	5
CN(C)S(=O)(=O)c1ccc(Cl)c(NC(=O)CSc2nnnn2-c2ccc(O)cc2)c1	22	-2	56*	·	·	·
Cc1ccc2[nH]c(=O)c(CN(Cc3cccnc3)Cc3nnnn3CC3CCCO3)cc2c1 (stereo unspecified)	1	·	-32	3	3	11
CCCCN1C(=O)N(C)C2NC(=O)NC21 (stereo unspecified)	-13	-1	-33	4	3	-4
CN(CCOC(=O)C1c2ccccc2Oc2ccccc21)C(C)(C)C	12	0	97*	0	3	6
O=C(O)C/C(=C\c1cccc(NC(=O)c2ccccc2Cl)c1)c1nc2ccccc2s1	65*	·	-20	-7	-8	5
Cc1ccccc1OCCCC(=O)Nc1ccc(N2CCOCC2)cc1	51*	35	-27	0	4	-7
O=C1NC(CCc2ccccc2)C(=O)N1Cc1ccccc1Cl (stereo unspecified)	-5	17	95*	-5	1	-2
Oc1ccc(N2CCN(c3ncnc4sc5c(c34)CCC5)CC2)cc1	74*	1	-8	33	25	3
COc1ccc(CCNC(=O)Cn2c(=O)n(-c3ccc(F)cc3)c(=O)c3sccc32)cc1OC	5	-4	-6	·	·	·
c1ccc2nc3ccccc3nc2c1	38	0	86*	1	2	0
O=C(COC(=O)c1c2c(nc3ccccc13)CCN(Cc1ccccc1)C2)Nc1c(F)cccc1F	-2	-3	10	41*	34*	39*
CN(C)CCCNc1cc(O)c2ncccc2c1	·	·	·	·	·	33*
CCn1c(C)cc(/C=C2\NC(=O)N(Cc3ccc(Cl)cc3)C2=O)c1C	83*	0	90*	8	4	0
COc1cccc(-c2nn(C)c3sc(C(=O)NCc4ccc(C)o4)cc23)c1	60*	2	-8	3	1	5
CCc1ccc(/C=C2\Oc3c(ccc(O)c3CN3CCN(C)CC3)C2=O)cc1	4	·	-4	34	42*	-2
CC1CCCC(NC(=O)Cn2cc(Br)ccc2=O)C1C (stereo unspecified)	·	·	·	·	·	4
O=C(CN1CCCc2ccccc21)NC(=O)NCc1ccccc1	-10	·	-50	4	13	-4
COc1cc(/C=C(\C#N)C(=O)Nc2cccc3ncccc23)cc(OC)c1OC	21	-6	-7	3	8	-11
